# Laboratory results as given in PubChem BioAssay (EPA / NIEHS).
# Results filed as inconclusive are left out. Calls of active or inactive are those of the source. The calls were made as follows, unless noted: active = hit-call score of the fitted dose curve at least 0.9, where 1 is the maximum; inactive = score below 0.9.
# Assays:
# [1] = read-out: NAD(P)H dehydrogenase [quinone] 1 (NQO1), NQO1 (gene 1728); assay: LTEA_HepaRG_NQO1: Life Technologies and Expression Analysis (LTEA) Assay for NAD(P)H dehydrogenase [quinone] 1 (NQO1) using HepaRG (AID 2283526); conditions: mRNA level, 48 h; actives raise or lower the signal
# Summary of the method: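 HepaRG, 48 h post-plating → serum-free induction medium → test chemical 48 h (duplicate, 100 uM top, half-log x8, 0.5% DMSO) → RNA isolation → qRT-PCR, ACTB/GAPDH/POLR2A normalization; bidirectional curve fit vs DMSO baseline.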
# [2] = read-out: Nuclear factor erythroid 2-related factor 2 (Homo sapiens) (UniProt Q16236); assay: LTEA_HepaRG_NFE2L2: Life Technologies and Expression Analysis (LTEA) Assay for Nuclear factor erythroid 2-related factor 2 (NFE2L2) Transcription Factor using HepaRG (AID 2283527); conditions: mRNA level, 48 h; actives raise or lower the signal;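 as to outcome: TaqMan qRT-PCR transcript level normalised to ACTB GAPDH and POLR2A housekeeping genes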
# Summary of the method: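 Differentiated human HepaRG cells in serum-free induction medium were exposed for 48 h to eight concentrations (top 100 uM, half-log dilutions, 0.5% DMSO), in duplicate. NFE2L2 mRNA was quantified by TaqMan qRT-PCR, normalized to ACTB, GAPDH and POLR2A, with bidirectional fitting versus DMSO.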
# [3] = read-out: succinate dehydrogenase complex iron sulfur subunit B (SDHB), SDHB (gene 6390); assay: LTEA_HepaRG_SDHB: Life Technologies and Expression Analysis (LTEA) Assay for succinate dehydrogenase complex iron sulfur subunit B (SDHB) using HepaRG (AID 2283528); conditions: mRNA level, 48 h; actives raise or lower the signal
# Summary of the method: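 A human HepaRG culture in serum-free induction medium received test chemicals for 48 h over an eight-point range capped at 100 uM. SDHB expression change was quantified by qRT-PCR.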
# [4] = read-out: Signal transducer and activator of transcription 3 (Homo sapiens) (UniProt P40763); assay: LTEA_HepaRG_STAT3: Life Technologies and Expression Analysis (LTEA) Assay for Signal transducer and activator of transcription (STAT3) using HepaRG (AID 2283529); conditions: mRNA level, 48 h; actives raise or lower the signal
# Summary of the method: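 Differentiated human HepaRG cells in serum-free induction medium were exposed in duplicate for 48 h to eight half-log concentrations up to 100 uM in 0.5% DMSO. STAT3 mRNA was quantified by TaqMan qRT-PCR, normalized to ACTB, GAPDH and POLR2A, and fitted bidirectionally against DMSO.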
# [5] = read-out: solute carrier (SLCO1B1), SLCO1B1 (gene 10599); assay: LTEA_HepaRG_SLCO1B1: Life Technologies and Expression Analysis (LTEA) Assay for solute carrier (SLCO1B1) using HepaRG (AID 2283530); conditions: mRNA level, 48 h; actives raise or lower the signal
# Summary of the method: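 Differentiated human HepaRG cells, plated 48 h, switched to serum-free induction medium and exposed in duplicate for 48 h to 8 half-log concentrations (top 100 uM) in 0.5% DMSO. SLCO1B1 mRNA by TaqMan qRT-PCR, normalized to ACTB/GAPDH/POLR2A.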
# [6] = read-out: Transforming Growth Factor (TGFA), TGFA (gene 7039); assay: LTEA_HepaRG_TGFA: Life Technologies and Expression Analysis (LTEA) Assay for Transforming Growth Factor (TGFA) using HepaRG (AID 2283532); conditions: mRNA level, 48 h; actives raise or lower the signal
# Summary of the method: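 Differentiated human HepaRG cells, plated 48 h then switched to serum-free induction medium, were exposed in duplicate for 48 h to 8-point half-log series from 100 uM in 0.5% DMSO. TGFA mRNA measured by qRT-PCR, normalized to ACTB/GAPDH/POLR2A, bidirectional fit versus DMSO.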
# [7] = read-out: Transforming Growth Factor (TGFB1), TGFB1 (gene 7040); assay: LTEA_HepaRG_TGFB1: Life Technologies and Expression Analysis (LTEA) Assay for Transforming Growth Factor (TGFB1) Transporter using HepaRG (AID 2283533); conditions: mRNA level, 48 h; actives raise or lower the signal
# Summary of the method: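 Differentiated human HepaRG cells in serum-free induction medium were exposed in duplicate for 48 h to eight concentrations (top 100 uM, half-log steps, 0.5% DMSO). TGFB1 mRNA was quantified by qRT-PCR, normalized to ACTB, GAPDH, POLR2A, and fitted bidirectionally against DMSO.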
# [8] = read-out: TIMP1, TIMP1 (gene 7076); assay: LTEA_HepaRG_TIMP1: Life Technologies and Expression Analysis (LTEA) Assay for TIMP1 using HepaRG (AID 2283534); conditions: mRNA level, 48 h; actives raise or lower the signal;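 also: TaqMan qRT-PCR signal normalized to ACTB GAPDH and POLR2A housekeeping genes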
# Summary of the method: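 Differentiated human HepaRG cells in serum-free induction medium were exposed 48 h to chemicals (8 half-log concentrations, top 100 uM, 0.5% DMSO). TIMP1 mRNA was quantified by TaqMan qRT-PCR, normalized to ACTB/GAPDH/POLR2A; bidirectional fit versus DMSO.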
# [9] = read-out: Tumor necrosis factor receptor 1 (TNFRSF1A), TNFRSF1A (gene 7132); assay: LTEA_HepaRG_TNFRSF1A: Life Technologies and Expression Analysis (LTEA) Assay for Tumor necrosis factor receptor 1 (TNFRSF1A) using HepaRG (AID 2283535); conditions: mRNA level, 48 h; actives raise or lower the signal
# Summary of the method: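 Differentiated human HepaRG cells were exposed in duplicate for 48 h in serum-free induction medium to eight concentrations (top 100 uM, half-log steps, 0.5% DMSO). TNFRSF1A mRNA was quantified by qRT-PCR, normalized to ACTB, GAPDH and POLR2A, then fitted bidirectionally against DMSO.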
# [10] = read-out: Thyroid Hormone Responsive (THRSP), THRSP (gene 7069); assay: LTEA_HepaRG_THRSP: Life Technologies and Expression Analysis (LTEA) Assay for Thyroid Hormone Responsive (THRSP) using HepaRG (AID 2283536); conditions: mRNA level, 48 h; actives raise or lower the signal
# Summary of the method: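 Differentiated human HepaRG cells were exposed in duplicate for 48 h in serum-free induction medium to eight concentrations (top 100 uM, half-log steps, 0.5% DMSO). Expression was quantified by TaqMan qRT-PCR, normalized to ACTB, GAPDH and POLR2A, with bidirectional fitting against DMSO.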
# [11] = read-out: Cellular tumor antigen p53 (Homo sapiens) (UniProt P04637); assay: LTEA_HepaRG_TP53: Life Technologies and Expression Analysis (LTEA) Assay for Tumor Protein P53 (TP53) using HepaRG (AID 2283537); conditions: mRNA level, 48 h; actives raise or lower the signal
# Summary of the method: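 Gain or loss of TP53 mRNA signal is scored relative to 0.5% DMSO after 48 h chemical treatment of HepaRG liver cells, tested in duplicate at eight half-log concentrations up to 100 uM.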
# [12] = read-out: UDP glucuronosyltransferase (UGT1A1), UGT1A1 (gene 54658); assay: LTEA_HepaRG_UGT1A1: Life Technologies and Expression Analysis (LTEA) Assay for UDP glucuronosyltransferase (UGT1A1) using HepaRG (AID 2283538); conditions: mRNA level, 48 h; actives raise or lower the signal
# Summary of the method: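 Readout is UGT1A1 transcript level by qRT-PCR, normalized to three housekeeping genes, after 48 h chemical treatment of HepaRG cells. Concentrations ran from 100 uM down in half-log steps with 0.5% DMSO, and gain or loss relative to DMSO was fitted.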
# [13] = read-out: UDP glucuronosyltransferase (UGT1A6), UGT1A6 (gene 54578); assay: LTEA_HepaRG_UGT1A6: Life Technologies and Expression Analysis (LTEA) Assay for UDP glucuronosyltransferase (UGT1A6) using HepaRG (AID 2283539); conditions: mRNA level, 48 h; actives raise or lower the signal
# Summary of the method: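 Human HepaRG cells were dosed for 48 h in serum-free induction medium with 0.5% DMSO vehicle, eight-point half-log series from 100 uM, in duplicate. UGT1A6 mRNA was measured by qRT-PCR, normalized to ACTB, GAPDH, POLR2A, and fitted bidirectionally against DMSO.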
# [14] = read-out: X-box binding protein 1 (XBP1), XBP1 (gene 7494); assay: LTEA_HepaRG_XBP1: Life Technologies and Expression Analysis (LTEA) Assay for X-box binding protein 1 (XBP1) using HepaRG (AID 2283540); conditions: mRNA level, 48 h; actives raise or lower the signal
# Summary of the method: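 Differentiated human HepaRG cells in serum-free induction medium were exposed in duplicate for 48 h to eight half-log concentrations up to 100 uM in 0.5% DMSO. XBP1 mRNA was quantified by qRT-PCR, normalised to ACTB, GAPDH and POLR2A, with bidirectional fitting against DMSO.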
# [15] = LTEA_HepaRG_LDH_cytotoxicity: Cytotoxicity Assessment in the Life Technologies and Expression Analysis (LTEA) Assay (AID 2283563; active = hit-call score of the fitted dose curve at least 0.9, where 1 is the maximum)
# Summary of the method: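 Differentiated human HepaRG cells, plated 48 h beforehand, were switched to serum-free induction medium and exposed for 48 h to eight half-log concentrations (top 100 uM) in 0.5% DMSO. LDH was measured in spent medium; activity was fitted relative to DMSO vehicle.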
# [16] = read-out: sulfotransferase 2A1 (SULT2A1), SULT2A1 (gene 6822); assay: LTEA_HepaRG_SULT2A1: Life Technologies and Expression Analysis (LTEA) Assay for sulfotransferase 2A1 (SULT2A1) using HepaRG (AID 2283531); conditions: mRNA level, 48 h; actives raise or lower the signal
# Summary of the method: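 Differentiated human HepaRG cells in serum-free induction medium were exposed for 48 h to eight half-log concentrations (top 100 uM, 0.5% DMSO). SULT2A1 mRNA was measured by qRT-PCR, normalized to ACTB, GAPDH and POLR2A, and fitted bidirectionally against DMSO.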
# [17] = TOX21_p53_BLA_p2_viability: Viability Assessment in the Tox21 HCT-116 p53 Agonism Beta-lactamase Assay, Phase 2 (AID 2283591; active = hit-call score of the fitted dose curve at least 0.9, where 1 is the maximum;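 also: compound exposure lasted 16 h at 37 °C; actives lower the ATP signal meaning cytotoxicity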)
# Summary of the method: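 HCT-116 p53-bla cells (4000/well) rested 5 h at 37C, then received compounds in DMSO (217-fold dilution) for 16 h at 37C, 5% CO2. After the CCF4 read, CellTiter-Glo was added; ATP luminescence was read after 30 min at room temperature.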
# [18] = target: Cellular tumor antigen p53 (Homo sapiens) (UniProt P04637); assay: TOX21_p53_BLA_p2_ratio: Tox21 HCT-116 p53 Agonism Beta-lactamase Assay, Ratio, Phase 2 (AID 2283592; active = hit-call score of the fitted dose curve at least 0.9, where 1 is the maximum)
# Summary of the method: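 HCT116 cells carrying a p53-responsive beta-lactamase reporter were plated, incubated 5 h at 37C, then dosed with compounds in DMSO (217-fold dilution) for 16 h. CCF4-AM substrate was added for 2 h at room temperature; the 460/530 nm emission ratio gave gain-of-signal activity relative to DMSO.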
# [19] = TOX21_p53_BLA_p3_viability: Viability Assessment in the Tox21 HCT-116 p53 Agonism Beta-lactamase Assay, Phase 3 (AID 2283593; active = hit-call score of the fitted dose curve at least 0.9, where 1 is the maximum;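 also: cells exposed to compound for 16 h before reading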)
# Summary of the method: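 HCT-116 cells (4000/well) rested 5 h at 37C, then got DMSO compounds by pin tool (217-fold dilution) for 16 h at 37C, 5% CO2. After the bla read, CellTiter-Glo was added and luminescence read at 30 min, room temperature.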
# Cellular tumor antigen p53 (Homo sapiens), sequence (P04637 whole entry, looked up): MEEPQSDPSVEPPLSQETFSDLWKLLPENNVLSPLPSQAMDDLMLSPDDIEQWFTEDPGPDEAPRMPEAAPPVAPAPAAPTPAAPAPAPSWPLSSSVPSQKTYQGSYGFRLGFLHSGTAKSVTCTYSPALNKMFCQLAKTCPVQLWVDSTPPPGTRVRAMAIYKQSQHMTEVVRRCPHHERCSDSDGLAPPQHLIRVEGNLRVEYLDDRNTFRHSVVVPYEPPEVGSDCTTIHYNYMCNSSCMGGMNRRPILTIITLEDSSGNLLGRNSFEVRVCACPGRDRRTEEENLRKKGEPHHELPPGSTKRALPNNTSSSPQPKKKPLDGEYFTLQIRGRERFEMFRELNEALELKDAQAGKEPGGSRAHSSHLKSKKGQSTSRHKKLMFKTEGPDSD
# Nuclear factor erythroid 2-related factor 2 (Homo sapiens), sequence (Q16236 whole entry, looked up): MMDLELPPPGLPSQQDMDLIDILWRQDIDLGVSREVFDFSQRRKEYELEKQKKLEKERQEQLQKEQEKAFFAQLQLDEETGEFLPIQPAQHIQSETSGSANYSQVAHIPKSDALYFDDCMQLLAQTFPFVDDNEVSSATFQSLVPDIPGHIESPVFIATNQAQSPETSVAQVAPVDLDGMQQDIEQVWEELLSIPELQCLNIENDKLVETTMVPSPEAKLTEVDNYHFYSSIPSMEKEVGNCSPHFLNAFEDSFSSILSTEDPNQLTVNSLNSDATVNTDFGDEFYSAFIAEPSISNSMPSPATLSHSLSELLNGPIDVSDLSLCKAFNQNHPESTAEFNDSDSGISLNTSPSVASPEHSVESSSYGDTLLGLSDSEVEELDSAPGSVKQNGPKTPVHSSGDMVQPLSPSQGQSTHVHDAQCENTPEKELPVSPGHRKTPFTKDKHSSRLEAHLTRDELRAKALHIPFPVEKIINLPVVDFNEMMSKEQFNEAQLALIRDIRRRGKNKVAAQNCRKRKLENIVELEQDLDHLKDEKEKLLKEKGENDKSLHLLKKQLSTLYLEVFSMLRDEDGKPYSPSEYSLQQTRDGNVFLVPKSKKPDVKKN
# Signal transducer and activator of transcription 3 (Homo sapiens), sequence (P40763 whole entry, looked up): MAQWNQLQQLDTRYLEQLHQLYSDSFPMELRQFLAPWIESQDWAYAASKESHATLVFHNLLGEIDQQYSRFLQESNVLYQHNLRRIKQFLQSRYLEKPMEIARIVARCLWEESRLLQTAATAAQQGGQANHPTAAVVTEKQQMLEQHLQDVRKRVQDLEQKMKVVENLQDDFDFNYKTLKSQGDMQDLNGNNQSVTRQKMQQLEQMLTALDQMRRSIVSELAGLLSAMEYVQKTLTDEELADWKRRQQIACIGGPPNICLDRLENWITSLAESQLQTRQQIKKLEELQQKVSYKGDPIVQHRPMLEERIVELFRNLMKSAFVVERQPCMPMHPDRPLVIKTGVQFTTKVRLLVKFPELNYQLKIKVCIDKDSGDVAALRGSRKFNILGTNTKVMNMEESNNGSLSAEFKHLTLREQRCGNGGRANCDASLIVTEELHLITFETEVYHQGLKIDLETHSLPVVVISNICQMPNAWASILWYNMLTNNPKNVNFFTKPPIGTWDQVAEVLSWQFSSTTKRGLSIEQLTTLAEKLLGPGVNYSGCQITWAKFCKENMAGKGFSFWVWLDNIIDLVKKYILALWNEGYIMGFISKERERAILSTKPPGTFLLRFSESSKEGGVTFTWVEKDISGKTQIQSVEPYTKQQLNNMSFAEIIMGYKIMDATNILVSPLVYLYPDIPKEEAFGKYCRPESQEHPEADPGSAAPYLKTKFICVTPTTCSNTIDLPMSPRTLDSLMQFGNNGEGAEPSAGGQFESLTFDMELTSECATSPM
smiles,measurement,setting,value
Cc1cnc(C2=NC(C)(C(C)C)C(=O)N2)c(C(=O)O)c1 (stereo not drawn),outcome,[1],inactive
same,outcome,[2],inactive
same,outcome,[3],inactive
same,outcome,[4],inactive
same,outcome,[5],inactive
same,outcome,[6],inactive
same,outcome,[7],inactive
same,outcome,[8],inactive
same,outcome,[9],inactive
same,outcome,[10],inactive
same,outcome,[11],inactive
same,outcome,[12],inactive
same,outcome,[13],inactive
same,outcome,[14],inactive
same,outcome,[15],inactive
CCOP(=O)(OCC)Oc1nc(Cl)c(Cl)cc1Cl,outcome,[1],inactive
same,AC50,[2],49.8 µM (active)
same,outcome,[3],inactive
same,outcome,[4],inactive
same,AC50,[5],93.5 µM (active)
same,AC50,[16],75.9 µM (active)
same,outcome,[6],inactive
same,outcome,[7],inactive
same,outcome,[8],inactive
same,outcome,[9],inactive
same,AC50,[10],84.2 µM (active)
same,outcome,[11],inactive
same,outcome,[12],inactive
same,outcome,[13],inactive
same,AC50,[14],83.1 µM (active)
same,outcome,[15],inactive
same,outcome,[17],inactive
same,outcome,[18],inactive
same,outcome,[19],inactive
CC(C)Oc1cccc(NC(=O)c2ccccc2C(F)(F)F)c1,outcome,[1],inactive
same,outcome,[2],inactive
same,outcome,[3],inactive
same,outcome,[4],inactive
same,outcome,[5],inactive
same,outcome,[16],inactive
same,outcome,[6],inactive
same,outcome,[7],inactive
same,outcome,[8],inactive
same,outcome,[9],inactive
same,outcome,[10],inactive
same,outcome,[11],inactive
same,AC50,[12],29.4 µM (active)
same,outcome,[13],inactive
same,outcome,[14],inactive
same,outcome,[15],inactive
same,outcome,[17],inactive
same,outcome,[18],inactive
same,outcome,[19],inactive
